As usually defined, the AC50 is the concentration giving half of the maximal activity seen.

Molecules are shown by their SMILES. Activity calls are given as the source filed them. How the source made its calls: active means hit-call score of the fitted dose curve at least 0.9, where 1 is the maximum; inactive means score below 0.9.

Here are results for 27 compounds from PubChem BioAssay (EPA / NIEHS).

Read-out in one assay: sulfotransferase 2A1 (SULT2A1), SULT2A1 (gene 6822)
Nature of the assay: LTEA_HepaRG_SULT2A1: Life Technologies and Expression Analysis (LTEA) Assay for sulfotransferase 2A1 (SULT2A1) using HepaRG (AID 2283531). Conditions: mRNA level, 48 h; actives raise or lower the signal. In outline:
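HepaRG, 48 h chemical exposure, 8-pt half-log curve from 100 uM in 0.5% DMSO, duplicates. Readout: TaqMan qRT-PCR of SULT2A1 mRNA, housekeeping-normalized. Bidirectional fit vs DMSO baseline.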
For `CCNc1nc(N)nc(Cl)n1`, the outcome was inactive.
`CCCN(CCC)C(=O)SCC`: the result was inactive.
As for `CC1(C)C(C=C(Cl)Cl)C1C(=O)OCc1cccc(Oc2ccccc2)c1` (centres undefined), the call was inactive.
Take `Cc1nn(C)c(Oc2ccccc2)c1C=NOCc1ccc(C(=O)OC(C)(C)C)cc1`: the AC50 is 42.4 µM (active).
For `CCOC(=O)COc1cc(-n2ncc(C(F)(F)F)c(C)c2=O)c(F)cc1Cl`, the call was inactive.
As to `c1ccc(Nc2ccccc2)cc1`, the call was inactive.
Take `N#CSCSc1nc2ccccc2s1`: the compound was classed as inactive.
For `CCCCC(CC)CN1C(=O)C2C3C=CC(C3)C2C1=O` (centres undefined), the AC50 is 86.1 µM (active).
Still for that read-out and setting: with `CC(=O)S[C@@H]1CC2=CC(=O)CC[C@]2(C)[C@H]2CC[C@@]3(C)[C@@H](CC[C@@]34CCC(=O)O4)[C@H]12` the figure was 50 µM (active).
As for `CCCCOC(=O)C(C)Oc1ccc(Oc2ccc(C(F)(F)F)cn2)cc1` (centres undefined), the outcome was inactive.
For `CC(C)CCCCCCc1ccc(O)cc1`, the compound was classed as inactive.
For the compound `CCCOC(=O)NCCCN(C)C`, the compound was classed as inactive.
`O=C(O)C1(C(=O)Nc2ccc(Cl)cc2Cl)CC1`: the AC50 was 87.4 µM (active).
As to `CCOC(=O)NCCOc1ccc(Oc2ccccc2)cc1`, the AC50 was 82.7 µM (active).
With `O=C(c1ccc(O)cc1O)c1ccc(O)cc1O`, the compound was classed as inactive.
Turning to `CCOC(=O)c1ccc(O)cc1`, the outcome was inactive.
Same read-out and setting: with `CN(C)C(=O)Nc1ccc(Cl)c(Cl)c1` the entry was “inactive”; with `C#C[C@]1(O)CC[C@H]2[C@@H]3CCC4=CC(=O)CC[C@@H]4[C@H]3CC[C@@]21CC`, “inactive”; with `CC(C)(C)[C@@H](O)[C@@H](Cc1ccc(Cl)cc1)n1cncn1`, “inactive”.
On to `CSC(=O)c1cccc2nnsc12`, for which the result was inactive.
As to `CCC(C)OC(=O)N1CCCCC1CCO` (centres undefined), the compound was classed as inactive.
Still for that read-out and setting: with `CCCCC(CC)COC(=O)c1ccccc1C(=O)O` (centres undefined) the entry was “inactive”.
In the case of `C[C@]12C[C@H](O)[C@H]3[C@@H](CCC4=CC(=O)CC[C@@]43C)[C@@H]1CC[C@@H]2C(=O)CO`, the AC50 was 66.4 µM (active).
For the compound `OB(O)O`, the outcome was inactive.
As for `Oc1ccc(C(c2ccc(O)cc2)C(Cl)(Cl)Cl)cc1`, the AC50 is 84.3 µM (active).
In the case of `c1ccc2[nH]c(-c3cscn3)nc2c1`, the outcome was inactive.
Consider `COC(=O)c1ccccc1C(=O)O`, for which the compound was called inactive.

Read-out in another assay: Transforming Growth Factor (TGFA), TGFA (gene 7039)
Nature of the assay: LTEA_HepaRG_TGFA: Life Technologies and Expression Analysis (LTEA) Assay for Transforming Growth Factor (TGFA) using HepaRG (AID 2283532). Conditions: mRNA level, 48 h; actives raise or lower the signal. An outline of the steps:
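qRT-PCR read-out of TGFA transcript, normalized to three housekeeping genes, fitted bidirectionally against 0.5% DMSO baseline. Human HepaRG cultures received chemicals for 48 h at eight half-log concentrations, top 100 uM.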
For `CCNc1nc(N)nc(Cl)n1`, the compound was classed as inactive.
For `CCCN(CCC)C(=O)SCC`, the result was inactive.
In the case of `CC1(C)C(C=C(Cl)Cl)C1C(=O)OCc1cccc(Oc2ccccc2)c1` (centres undefined), the result was inactive.
For `Cc1nn(C)c(Oc2ccccc2)c1C=NOCc1ccc(C(=O)OC(C)(C)C)cc1`, the AC50 was 12.2 µM (active).
With `CCOC(=O)COc1cc(-n2ncc(C(F)(F)F)c(C)c2=O)c(F)cc1Cl`, the compound was classed as inactive.
Regarding `c1ccc(Nc2ccccc2)cc1`, the compound was classed as inactive.
On the same count and under the same terms, with `N#CSCSc1nc2ccccc2s1` the entry was “inactive”; with `CCCCC(CC)CN1C(=O)C2C3C=CC(C3)C2C1=O` (centres undefined), “inactive”; with `CC(=O)S[C@@H]1CC2=CC(=O)CC[C@]2(C)[C@H]2CC[C@@]3(C)[C@@H](CC[C@@]34CCC(=O)O4)[C@H]12`, “inactive”.
With `CCCCOC(=O)C(C)Oc1ccc(Oc2ccc(C(F)(F)F)cn2)cc1` (centres undefined), the call was inactive.
On to `CC(C)CCCCCCc1ccc(O)cc1`, for which the call was inactive.
Consider `CCCOC(=O)NCCCN(C)C`, for which the outcome was inactive.
Regarding `O=C(O)C1(C(=O)Nc2ccc(Cl)cc2Cl)CC1`, the result was inactive.
`CCOC(=O)NCCOc1ccc(Oc2ccccc2)cc1`: the AC50 is 78.6 µM (active).
`O=C(c1ccc(O)cc1O)c1ccc(O)cc1O`: the outcome was inactive.
Turning to `CCOC(=O)c1ccc(O)cc1`, the call was inactive.
Turning to `CN(C)C(=O)Nc1ccc(Cl)c(Cl)c1`, the result was inactive.
As to `C#C[C@]1(O)CC[C@H]2[C@@H]3CCC4=CC(=O)CC[C@@H]4[C@H]3CC[C@@]21CC`, the result was inactive.
As for `CC(C)(C)[C@@H](O)[C@@H](Cc1ccc(Cl)cc1)n1cncn1`, the call was inactive.
Still for that read-out and setting: under `CSC(=O)c1cccc2nnsc12` stands “inactive”; under `CCC(C)OC(=O)N1CCCCC1CCO` (centres undefined), “inactive”; under `CCCCC(CC)COC(=O)c1ccccc1C(=O)O` (centres undefined), “inactive”.
For the compound `C[C@]12C[C@H](O)[C@H]3[C@@H](CCC4=CC(=O)CC[C@@]43C)[C@@H]1CC[C@@H]2C(=O)CO`, the outcome was inactive.
For the compound `OB(O)O`, the call was inactive.
Consider `Oc1ccc(C(c2ccc(O)cc2)C(Cl)(Cl)Cl)cc1`, for which the AC50 is 80.7 µM (active).
On to `c1ccc2[nH]c(-c3cscn3)nc2c1`, for which the result was inactive.
As to `COC(=O)c1ccccc1C(=O)O`, the outcome was inactive.
